Rows were chosen to be rich in hits. Some 10% of all compounds tested hit in one or more screens of this group.
GLS inhibitor: blocks human kidney-isoform glutaminase activity; AID 624170; Potency, µM (top dose mostly 45.5 µM), inactives show at the top dose activity change, negative = inhibition, most hits filed as inhibitors; GLS enzymatic activity, qHTS titration; hit rate 0.21% among 410,000; O94925; also: % is scaled to controls: 0 for no effect and ±100 for the full control effect
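Two-point fluorescence kinetic (t0, 30 min RT) for hKGA; glutamate detected via glutamate oxidase–HRP–Amplex Red. Substrate: 1 mM L-glutamine solution; buffer 45 mM KH2PO4, pH 8.2.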
JMJD2A Tudor: JMJD2A Tudor domain (human) inhibition | hit rate 4.4% among 390,000 | AlphaScreen JMJD2A-Tudor / H3K4me3 peptide binding | Potency, µM (highest dose often 114 µM), for inactives: at the highest dose activity change, negative = inhibition, hits mostly inhibitors | O75164; also: % is scaled to controls: 0 for no effect and ±100 for the full control effect; nearly all actives have a fitted effect of over 50% in size
G9a inh: blocks human histone lysine methyltransferase G9a; G9a H3K9 monomethylation, AlphaScreen, 2 h; Potency, µM (highest dose often 102 µM), for inactives: at the highest dose activity, negative = inhibition, usual class: inhibitors; hit rate 8.8% among 350,000; Q96KQ7; also: % is scaled to controls: 0 for no effect and ±100 for the full control effect; nearly all actives have a fitted effect of over 75% in size
Target sequence (Q96KQ7 913-1193 limits assumed): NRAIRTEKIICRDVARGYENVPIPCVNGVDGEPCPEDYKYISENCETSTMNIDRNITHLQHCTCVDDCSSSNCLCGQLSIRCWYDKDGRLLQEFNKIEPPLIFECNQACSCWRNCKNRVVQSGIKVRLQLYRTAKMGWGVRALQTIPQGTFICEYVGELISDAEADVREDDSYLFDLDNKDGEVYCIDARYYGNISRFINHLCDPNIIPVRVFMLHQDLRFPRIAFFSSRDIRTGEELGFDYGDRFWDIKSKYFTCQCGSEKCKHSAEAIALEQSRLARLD
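Compounds were preincubated with 20 nM G9a for 15 min, after which biotinylated H3K9 peptide (500 nM) and SAM (20 uM) started a 2 h room-temperature reaction. Monomethylated product was quantified by antibody-based AlphaScreen chemiluminescence.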
BAZ2B inh: BAZ2B (human) inhibition; Q9UIF8; Potency, µM (highest dose often 114 µM), for inactives: at the top dose activity change, negative = inhibition, actives largely listed as inhibitors; AlphaScreen BAZ2B-H3K14Ac peptide displacement; hit rate 4.4% among 360,000; also: % is scaled to controls: 0 for no effect and ±100 for the full control effect; nearly all actives have a fitted effect of over 60% in size
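Multi-concentration screen (max 110 uM) measuring displacement of acetylated histone H3 peptide from BAZ2B by AlphaScreen, using 50 nM protein, 50 nM peptide and 10 ug/mL streptavidin donor plus Ni-chelate acceptor beads.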
HP1b binding inh: inhibitors of HP1-beta chromodomain binding to methylated histone tails; AlphaScreen HP1-beta / biotin-H3K9me3 peptide binding; P83916; Potency, µM (top dose mostly 114 µM), inactives show at the top dose activity change, negative = inhibition, hits mostly inhibitors; hit rate 0.56% among 390,000; also: nearly all actives have a fitted effect of over 70% in size
Target sequence (P83916 whole entry, looked up): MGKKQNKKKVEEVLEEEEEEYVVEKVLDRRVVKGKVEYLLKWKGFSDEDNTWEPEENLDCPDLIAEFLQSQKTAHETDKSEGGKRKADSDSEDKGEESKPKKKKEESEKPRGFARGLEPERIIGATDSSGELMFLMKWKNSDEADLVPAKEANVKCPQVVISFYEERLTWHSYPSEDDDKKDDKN
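Compound inhibition of the preformed complex between 50 nM HP1-beta and 50 nM biotinylated H3K9me3 peptide was read by AlphaScreen. Buffer was PBS pH 7.4 with 0.01% Tween-20. Incubations ran 30 min at room temperature, with 10 ug/mL donor/acceptor beads.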
Numbers without * were called inactive; ? = inconclusive; . = not tested or not shown; [ ] = another dose, or the depositor's remark. Calls follow the shape of the dose curve; as a rule, active = well fitted curve in the direction sought with a large enough effect; inconclusive = small, poorly fitted or top-dose-only effect, or another doubt; inactive = no such curve, though single readings can be large; an effect the other way counts as inactive or inconclusive. Potency is read from the fitted curve at half-maximal effect.

SMILES | GLS inhibitor | JMJD2A Tudor | G9a inh | BAZ2B inh | HP1b binding inh
Cc1ccccc1C(=O)NNC(=O)/C=C\C(=O)O | 16% | 50µM* | 4.5µM* | 0% | -32%
O=C(CCS(=O)(=O)c1ccccc1)Nc1nc(-c2cccs2)cs1 | 1% | -10% | 50µM* | -28% | 22%
O=C(CC1C(=O)NCCN1Cc1cccc(Oc2ccccc2)c1)NCCCn1cccn1 (stereo not drawn) | 2% | -25% | 50µM* | -22% | 9%
Cc1[nH]n(-c2ccccc2)c(=O)c1/C=N/Nc1nncc(-c2ccccc2)n1 | ? | 3.5µM* | 20µM* | 4.5µM* | -9%
COc1ccccc1NC(=O)CSc1ccc(-c2ccccn2)nn1 | 0% | 3.5µM* | 3% | 3.2µM* | 23%
C=CCc1cccc2cc(C(=O)N3CCOCC3)c(=O)oc12 | 8% | -13% | -47% | 5% | 27%
Cc1c(O)c(CN2CCCC2)cc2c3c(c(=O)oc12)CCC3 | 24% | -19% | -28% | ? | -7%
O=[N+]([O-])c1ccc(N/N=C/c2sc(N3CCOCC3)nc2-c2ccccc2)c(S(=O)(=O)Nc2ccc(Cl)cc2)c1 | 16% | ? | 40µM* | 11µM* | ?
CCc1cccc(C)c1NC(=O)c1ccc2c(c1)CCN2S(=O)(=O)c1ccc(Cl)cc1 | 1% | -20% | -1%[59 µM] | 0% | 14%
Cc1ccc2nc3sc(C(=O)NCc4ccco4)c(N)c3cc2c1 | -3% | -21% | 1.6µM* | -30% | 45%
COC(=O)c1ccc(C2NC(=O)CCC2[N+](=O)[O-])cc1 (stereo not drawn) | -6% | -6% | 0% | -2% | 6%
Cc1ccccc1NC(=O)c1ccc(S(=O)(=O)N2CCCC2)cc1 | -12% | 4% | 6% | -2% | 23%
CCc1ccc(Nc2nc(-c3cc4cccc(OC)c4oc3=O)c(CC)s2)cc1 | -6% | -28% | -23%[59 µM] | -16% | 23%
O=C(COC(=O)c1ccc(S(=O)(=O)C(F)F)cc1)Nc1ccccc1C(=O)NC1CC1 | -6% | 8% | 30%[12.7 µM] | 2% | 30%
CCCOc1cccc(C2/C(=C(\O)c3ccc4c(c3)OCCO4)C(=O)C(=O)N2CCCn2ccnc2)c1 (stereo not drawn) | 2% | -1% | -50% | -22% | 19%
COc1c(/C=N/Nc2ccc(C(=O)O)cc2)c(CCN(C)C(C)=O)cc2c1OCO2 | 17% | 3% | 45µM* | -15% | 44%
CCCCCC(=O)Nc1sc(C)c(C)c1C#N | -4% | -9% | 3.2µM* | -29% | ?
O=c1c(-c2cccs2)nc2cncnc2n1-c1ccccc1 | . | . | -19%[0.501 µM] | . | .
Cc1ccc(-c2cc(C(=O)Nc3cc([N+](=O)[O-])ccc3C)no2)cc1F | -8% | -7% | -44%[59 µM] | -3% | 36%
CCc1ccc(NCc2cc3ccc(OC)cc3n(CC(=O)Nc3ccc(F)cc3F)c2=O)cc1 | -1% | 1% | ? | -26% | 35%
COc1cc(C=Nc2cccc(C)c2)c(O)c([N+](=O)[O-])c1 | 6% | ? | -21%[59 µM] | 50µM* | -32%
COc1cc(C(=O)NCC(c2cccs2)N2CCOCC2)ccc1OCc1ccc(Cl)cc1 (stereo not drawn) | 1% | . | . | . | .
CCCCCSc1nc2c(cnn2-c2ccc(F)cc2)c(=O)[nH]1 | 7% | 22µM* | 22% | -12% | 15%
N#CC1=C(N)SC(N)=C(C#N)C1c1cccc(Oc2ccccc2)c1 | ? | ? | ? | -17% | 3%
CC1CCC(NC(=O)CN2C(=O)NC(C)(C)C2=O)CC1 (stereo not drawn) | 1% | -8% | ? | -6% | 21%
SMILES | GLS inhibitor | JMJD2A Tudor | G9a inh | BAZ2B inh | HP1b binding inh
COc1ccc(/C=C/C(=O)Oc2cc(C)[nH]c(=O)c2[N+](=O)[O-])cc1OC | 0% | 32µM* | -33% | 4% | 13%
O=C(c1c2c(nc3ccccc13)C(=O)N(C1CCCCC1)C2)N1CCN(c2ccc(F)cc2)CC1 | 8% | -29% | -4%[59 µM] | -26% | 15%
O=C(O)/C=C\C(=O)Nc1ccc(N2CCN(c3cccc(Cl)c3)CC2)cc1 | 7% | -11%[11.4 µM] | . | 35µM* | ?
COC1=C(Nc2ccccc2)C(=O)c2ccccc2C1=O | -15% | 14µM* | 11µM* | 14µM* | 35µM*
O=C(c1nc2ccccn2c1CN1CCN(c2ccccc2O)CC1)N1CCCC1 | 3.5µM* | -24% | . | ? | 11%
COc1ccc(C(=O)/C=C/c2ccc(C)cc2)c(OC(=O)c2ccc([N+](=O)[O-])cc2)c1 | 5% | -30% | ? | ? | -12%
N#Cc1nc(-c2ccccc2F)oc1N1CCCC1 | 3% | -11% | ? | -26% | ?
COc1ccc(NC(=O)CN2CCN(c3ccc(F)cc3)CC2)cc1 | 30% | 25µM* | -2% | -14% | -2%
O=C(CCN1C(=O)c2cccc([N+](=O)[O-])c2C1=O)Nc1nccs1 | 4% | -22% | 40µM* | -8% | 11%
O=C(Nc1ccc(Br)cc1)N1CCCCC1 | -1% | -2% | 1% | -23% | 30%
Cc1cccc(Cl)c1NNC(=O)Nc1c([N+](=O)[O-])c(C)nn1C | 16% | -19% | 16µM* | -13% | 0%
Cc1cccc(C(=O)NCc2ccco2)c1 | -7% | ? | 14%[0.501 µM] | ? | 27%
CCCCn1c2ccccc2c2nnc(SCC(=O)Nc3ccc(NC(C)=O)cc3)nc21 | -2% | ? | ? | -12% | 6%
CCn1c(SCC(=O)NCc2ccco2)nc2c(c1=O)SC(C)C2 (stereo not drawn) | 1% | -33% | 14µM* | -7% | 5%
Cc1cccc(-n2c(=O)c3ccccc3n(Cc3ccc(F)cc3)c2=O)c1 | 1% | 8% | 11%[59 µM] | -3% | 16%
COc1ccc(CC(=O)n2[nH]c(=O)c3ccccc3c2=O)cc1OC | 2% | 7% | . | 0% | 43%
Cc1ccc(CNC(=O)CS(=O)Cc2nc(-c3ccccc3C)oc2C)cc1 (stereo not drawn) | 5% | -18% | 50µM* | -31% | 18%
O=C(c1cc(-c2ccccc2)nc2ccccc12)N1CCN(c2ccccc2O)CC1 | 7.1µM* | ? | . | -39% | 2%
O=S(=O)(Nc1ccccc1)c1cccc2nonc12 | 0% | -16% | ? | -37% | 11%
COc1ccc(/C=C(\CC(=O)O)c2nc3ccccc3s2)cc1O | ? | -23% | 11% | -12% | 21%
COC(=O)[C@]12CCCCC=C1N(Cc1ccc(Cl)cc1Cl)C(=O)[C@H](CC(=O)NCCCCc1ccccc1)C2 | 0% | . | . | . | .
Cc1ccc(S(=O)(=O)N(C)/N=C2/C(=O)N(CC(=O)O)c3ccccc32)cc1 | -5% | ? | 14µM* | -3% | -13%
COc1ccc(N2CCN(C(=O)c3c(Cl)cnn3C)CC2)cc1 | 35% | -12% | 40% | -1% | 9%
COc1ccc(/C=C/C(=O)Oc2cccc(/C=N/NC(=O)COc3c(C)cccc3C)c2)cc1 | 12% | 2% | -80%[12.7 µM] | 100µM* | 20%
Nc1nc2nc(SCC(=O)N3CCCc4ccccc43)[nH]c2c(=O)[nH]1 | . | . | 79µM* | -7% | .
Cc1ccc(CN2CCC(C)(Oc3cccc(Cl)c3)C2)cc1 (stereo not drawn) | -3% | . | . | . | .
NS(=O)(=O)c1ccc(NC(=S)NC(=O)c2ccco2)cc1 | 3% | 25µM* | 56µM* | -20% | 6%

Screening data from PubChem.
